The values that follow come from PubChem BioAssay (NCATS).

Test [1] can be described thus: Quantitative High-Throughput drug screen in 47 multiple myeloma cell lines against the NCATS MIPE library collection: KHM11_PLB cell viability assay (AID 1918962). Note: nearly all actives have a fitted effect of over 35% in size. In short, it runs like this: (§1)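 Steps: seed 500 cells per well; pin-transfer MIPE 4.0 library; incubate 48 h at 37C, 5% CO2, humidified; add CellTiter-Glo, 5 min room temperature; read luminescence.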
The nature of test [2]: Quantitative High-Throughput drug screen in 47 multiple myeloma cell lines against the NCATS MIPE library collection: JIM3_ECACC cell viability assay (AID 1918963; note: nearly all actives have a fitted effect of over 35% in size). The method, boiled down:
as §1

Test [3] can be described thus: Quantitative High-Throughput drug screen in 47 multiple myeloma cell lines against the NCATS MIPE library collection: JJN3_DSMZ cell viability assay (AID 1918966; note: nearly all actives have a fitted effect of over 50% in size). The method, boiled down:
(§2)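 Myeloma cells (500 per well) were exposed to MIPE 4.0 compounds by pin transfer and incubated 48 hours at 37C, 5% CO2. Viability was read as ATP by CellTiter-Glo luminescence, normalised to DMSO (100%) and media-only (0%) wells.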

Test [4] is described as follows: Quantitative High-Throughput drug screen in 47 multiple myeloma cell lines against the NCATS MIPE library collection: Karpas417_ECACC cell viability assay (AID 1918961). To be noted: Karpas417 myeloma viability, CellTiter-Glo ATP luminescence, 48 h; viability (% of DMSO): at 45.8 µM (top of the series) unless noted. The method, boiled down: (§3)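 CellTiter-Glo luminescence (ATP) after 48 h compound exposure, 37C/5% CO2; 500 cells/well; MIPE 4.0 approved/investigational drugs pinned in; DMSO = 100%, media only = 0% viability.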
For orientation: ATP-based viability assays read luminescence as a measure of living cells.

The nature of test [5]: Quantitative High-Throughput drug screen in 47 multiple myeloma cell lines against the NCATS MIPE library collection: H1112_PLB cell viability assay (AID 1918967; note: nearly all actives have a fitted effect of over 30% in size). In short, it runs like this: as §2
The nature of test [6]: Quantitative High-Throughput drug screen in 47 multiple myeloma cell lines against the NCATS MIPE library collection: KMS27_JCRB cell viability assay (AID 1918970). Note: nearly all actives have a fitted effect of over 30% in size. In short, it runs like this: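 CellTiter-Glo luminescence after 48 h drug exposure at 37 °C; 500 cells/well, 1536-well format, pin-tool compound addition; DMSO = 100%, media-only = 0% viability.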
A short description of test [7]: Quantitative High-Throughput drug screen in 47 multiple myeloma cell lines against the NCATS MIPE library collection: JIM1_ECACC cell viability assay (AID 1918964). The method, boiled down:
as §2

A short description of test [8]: Quantitative High-Throughput drug screen in 47 multiple myeloma cell lines against the NCATS MIPE library collection: INA6_PLB cell viability assay (AID 1918965; note: nearly all actives have a fitted effect of over 55% in size). The method, boiled down: as §3
The nature of test [9]: Quantitative High-Throughput drug screen in 47 multiple myeloma cell lines against the NCATS MIPE library collection: Karpas25_ECACC cell viability assay (AID 1918968; note: nearly all actives have a fitted effect of over 35% in size). The method, boiled down: as §2

Records with an inconclusive call do not appear. Activity calls are given as the source filed them. Calls come from the whole dose curve; as a rule, active = well fitted curve in the direction sought with a large enough effect; inconclusive = small, poorly fitted or top-dose-only effect, or another doubt; inactive = no such curve, though single readings can be large; an effect the other way counts as inactive or inconclusive.
Potency is the fitted concentration of half-maximal effect.

Take `CC(C)(C)OC(=O)CN(Cc1ccc(Cl)cc1)Cc1ccc([N+](=O)[O-])s1`: in [1], the Potency entry was “inactive”. The results for the Potency in test [2] and in test [3] were 16.6 µM (active) and 10.5 µM (active), respectively.
Consider `Fc1ccc(Cl)cc1-c1nc(Nc2ccncc2)c2nccnc2n1`, for which the Potency entry in [4], in [5] and in test [6] was “inactive” each time. In test [2], the Potency is 13.2 µM (active).
Take `COc1nc(-c2ccc3c(c2)OCO3)n(-c2ccc(NC(=O)CSc3ccccc3)cc2)n1`: the Potency entry in test [4], in test [1], in test [2], in test [7], in test [8] and in [5] was “inactive” in each case. Besides, in test [9], the Potency entry is “inactive”.
As for `CCn1c(-c2nonc2N)nc2c(C#CC(C)(C)O)ncc(OC[C@H]3CCCNC3)c21`, the Potency was 7.43 µM (active) in [1]; 9.35 µM (active) in [2]; 4.18 µM (active) in [8]; 14.8 µM (active) in test [5]; 1.18 µM (active) in test [9]; 0.418 µM (active) in [6].
Regarding `CC(C[N+](C)(C)C)OC(N)=O` (stereo unspecified), the Potency entry in test [1], in test [7] and in [5] was “inactive” throughout. The Potency in [2] is 0.0083 µM (active).
Turning to `Cn1cnc([N+](=O)[O-])c1Sc1ncnc2nc[nH]c12`, in test [4], the Potency entry is “inactive”. In addition, the Potency in test [2] is 14.8 µM (active); in [8] it was 5.26 µM (active); in test [5] it was 10.5 µM (active); in test [9] it was 16.6 µM (active).
As for `CCOc1cc(C=C2C(=O)N(c3ccccc3)N=C2C)cc(Cl)c1OCC(=O)OC`, the Potency in test [4] and in [9] was 8.33 µM (active) throughout.
Consider `CCOC(=O)C1=C[C@]2(CC)CCCN3CCc4c(n1c1ccccc41)[C@@H]32`, for which the Potency in test [1] is 9.35 µM (active); in test [2], 11.8 µM (active); in test [7] it was 11.8 µM (active); in test [8] it was 8.33 µM (active); in test [3], 18.7 µM (active); in test [5], 11.8 µM (active). In addition, the figures for the Potency in test [9] and in [6] were 9.35 µM (active) and 23.5 µM (active), respectively.
With `COc1cc(F)c(F)c(Nc2ccc(I)cc2F)c1NS(=O)(=O)C1(C[C@H](O)CO)CC1`, the Potency in test [4] is 16.6 µM (active); in test [2], 18.7 µM (active); in [7], 16.6 µM (active); in test [5], 14.8 µM (active); in test [9] it was 20.9 µM (active); in [6], 16.6 µM (active). Further, the Potency result in test [8] is “inactive”.
